Measurements taken from the supplement of paper PMC11732987, “Enantioselective OTUD7B fragment discovery through chemoproteomics screening and high-throughput optimisation” (Communications Chemistry, 2025).

Tests used:
Assay in all cases: log2 ratio of Biotin-Ahx-Ub-VS probe labelling (fragment/DMSO); higher = less target engagement (more negative = stronger competition), active = hit call of the paper (q ≤ 0.05, log2 ratio ≤ -1)
Settings in all cases: compound concentration: 200 uM; treatment time: 3 h
USP19 = target: T1, USP19 (UniProt O94966)
T1 sequence (whole entry): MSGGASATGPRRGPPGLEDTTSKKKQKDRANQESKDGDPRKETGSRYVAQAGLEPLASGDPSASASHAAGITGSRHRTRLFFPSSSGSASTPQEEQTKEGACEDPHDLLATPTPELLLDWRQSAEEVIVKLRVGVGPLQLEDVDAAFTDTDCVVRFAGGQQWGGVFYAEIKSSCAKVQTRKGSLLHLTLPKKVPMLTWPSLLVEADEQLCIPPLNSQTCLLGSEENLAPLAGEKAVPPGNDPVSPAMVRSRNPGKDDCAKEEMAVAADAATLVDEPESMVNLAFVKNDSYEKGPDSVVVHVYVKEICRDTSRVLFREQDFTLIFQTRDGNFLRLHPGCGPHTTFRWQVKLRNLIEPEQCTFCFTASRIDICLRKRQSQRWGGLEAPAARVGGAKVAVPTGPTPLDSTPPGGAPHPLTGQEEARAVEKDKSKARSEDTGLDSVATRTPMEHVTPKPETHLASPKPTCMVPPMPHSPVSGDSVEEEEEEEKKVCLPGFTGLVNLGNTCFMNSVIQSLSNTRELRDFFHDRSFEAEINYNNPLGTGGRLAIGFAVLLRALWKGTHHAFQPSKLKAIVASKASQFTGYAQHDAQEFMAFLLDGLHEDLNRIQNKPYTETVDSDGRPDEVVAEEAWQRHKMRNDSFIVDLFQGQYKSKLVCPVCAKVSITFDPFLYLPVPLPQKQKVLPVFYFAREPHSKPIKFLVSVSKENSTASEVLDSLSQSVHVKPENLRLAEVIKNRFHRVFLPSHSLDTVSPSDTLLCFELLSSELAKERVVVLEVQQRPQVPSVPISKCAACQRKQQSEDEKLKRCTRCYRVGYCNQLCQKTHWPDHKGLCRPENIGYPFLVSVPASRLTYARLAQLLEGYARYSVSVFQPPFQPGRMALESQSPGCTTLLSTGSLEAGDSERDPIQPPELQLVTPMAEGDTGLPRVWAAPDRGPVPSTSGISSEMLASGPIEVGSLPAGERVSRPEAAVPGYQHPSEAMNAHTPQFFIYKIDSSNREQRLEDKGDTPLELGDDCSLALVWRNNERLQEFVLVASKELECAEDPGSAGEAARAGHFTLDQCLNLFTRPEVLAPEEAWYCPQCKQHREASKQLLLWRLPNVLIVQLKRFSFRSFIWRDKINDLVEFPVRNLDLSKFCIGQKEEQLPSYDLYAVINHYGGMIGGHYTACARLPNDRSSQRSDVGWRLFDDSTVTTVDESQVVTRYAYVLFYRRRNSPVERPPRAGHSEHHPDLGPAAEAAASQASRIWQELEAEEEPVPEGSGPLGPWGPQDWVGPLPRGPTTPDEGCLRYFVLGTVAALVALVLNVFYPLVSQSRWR
Procedure, shortened: (§1)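 HEK293T lysate, 495 µg per sample in Tris/CHAPS/IGEPAL buffer with protease inhibitors, was treated in triplicate with fragment at 200 µM or vehicle for 3 h and then with Biotin-Ahx-Ub-VS at 0.5 µM final for 1 h. Labelled DUBs were NeutrAvidin-enriched, digested with LysC and trypsin, and run by diaPASEF LC-MS/MS. Spectronaut label-free quantities were global-median-normalised, and values are average log2 fragment/vehicle ratios by unpaired t-test on proteins with ≥2 unique peptides.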

USP22 = target: T2, USP22 (UniProt Q9UPT9)
T2 sequence (whole entry): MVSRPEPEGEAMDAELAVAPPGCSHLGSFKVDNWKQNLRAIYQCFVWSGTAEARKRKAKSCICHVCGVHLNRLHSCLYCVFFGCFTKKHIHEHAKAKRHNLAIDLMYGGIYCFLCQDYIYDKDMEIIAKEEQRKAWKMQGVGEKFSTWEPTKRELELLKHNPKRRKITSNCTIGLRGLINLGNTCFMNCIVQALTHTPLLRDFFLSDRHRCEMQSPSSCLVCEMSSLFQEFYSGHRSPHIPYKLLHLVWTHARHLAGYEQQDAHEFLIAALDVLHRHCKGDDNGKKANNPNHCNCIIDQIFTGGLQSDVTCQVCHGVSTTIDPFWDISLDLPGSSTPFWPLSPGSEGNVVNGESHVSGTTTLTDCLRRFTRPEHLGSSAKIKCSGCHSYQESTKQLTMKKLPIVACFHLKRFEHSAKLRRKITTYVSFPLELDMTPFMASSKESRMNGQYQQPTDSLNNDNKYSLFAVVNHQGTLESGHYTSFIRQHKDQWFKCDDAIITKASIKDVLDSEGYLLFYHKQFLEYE
Procedure, shortened: as §1

USP24 = USP24 (UniProt Q9UPU5)
Procedure, shortened: as §1

USP25 = target: T3, USP25 (UniProt Q9UHP3)
T3 sequence (whole entry): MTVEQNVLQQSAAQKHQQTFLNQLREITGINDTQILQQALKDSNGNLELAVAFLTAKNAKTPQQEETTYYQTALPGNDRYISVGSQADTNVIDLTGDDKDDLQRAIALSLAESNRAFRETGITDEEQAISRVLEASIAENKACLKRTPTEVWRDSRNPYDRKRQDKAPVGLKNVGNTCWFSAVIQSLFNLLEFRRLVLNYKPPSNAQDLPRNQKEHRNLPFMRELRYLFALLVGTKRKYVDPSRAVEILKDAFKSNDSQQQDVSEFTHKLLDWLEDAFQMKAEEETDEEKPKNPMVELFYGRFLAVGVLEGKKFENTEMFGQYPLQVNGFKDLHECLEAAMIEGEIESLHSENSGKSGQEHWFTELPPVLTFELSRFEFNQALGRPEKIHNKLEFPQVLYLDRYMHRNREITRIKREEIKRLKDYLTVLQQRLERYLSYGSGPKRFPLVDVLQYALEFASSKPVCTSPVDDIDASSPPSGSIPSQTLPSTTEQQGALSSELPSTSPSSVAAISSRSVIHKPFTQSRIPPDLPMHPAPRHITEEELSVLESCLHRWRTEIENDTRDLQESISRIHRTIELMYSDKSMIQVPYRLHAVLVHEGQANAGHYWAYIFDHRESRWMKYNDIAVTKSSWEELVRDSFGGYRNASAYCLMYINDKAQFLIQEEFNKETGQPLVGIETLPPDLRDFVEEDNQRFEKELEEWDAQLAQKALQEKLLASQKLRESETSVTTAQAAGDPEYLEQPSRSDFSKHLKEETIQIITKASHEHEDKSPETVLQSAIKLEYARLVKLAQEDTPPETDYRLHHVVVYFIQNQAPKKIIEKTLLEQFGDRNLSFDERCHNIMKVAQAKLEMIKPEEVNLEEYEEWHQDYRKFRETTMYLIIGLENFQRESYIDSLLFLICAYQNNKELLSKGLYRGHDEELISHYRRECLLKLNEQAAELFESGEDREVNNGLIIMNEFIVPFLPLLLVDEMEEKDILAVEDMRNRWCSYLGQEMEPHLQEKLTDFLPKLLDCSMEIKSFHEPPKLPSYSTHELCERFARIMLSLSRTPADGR
Procedure, shortened: as §1

USP28 = target: T4, USP28 (UniProt Q96RU2)
T4 sequence (whole entry): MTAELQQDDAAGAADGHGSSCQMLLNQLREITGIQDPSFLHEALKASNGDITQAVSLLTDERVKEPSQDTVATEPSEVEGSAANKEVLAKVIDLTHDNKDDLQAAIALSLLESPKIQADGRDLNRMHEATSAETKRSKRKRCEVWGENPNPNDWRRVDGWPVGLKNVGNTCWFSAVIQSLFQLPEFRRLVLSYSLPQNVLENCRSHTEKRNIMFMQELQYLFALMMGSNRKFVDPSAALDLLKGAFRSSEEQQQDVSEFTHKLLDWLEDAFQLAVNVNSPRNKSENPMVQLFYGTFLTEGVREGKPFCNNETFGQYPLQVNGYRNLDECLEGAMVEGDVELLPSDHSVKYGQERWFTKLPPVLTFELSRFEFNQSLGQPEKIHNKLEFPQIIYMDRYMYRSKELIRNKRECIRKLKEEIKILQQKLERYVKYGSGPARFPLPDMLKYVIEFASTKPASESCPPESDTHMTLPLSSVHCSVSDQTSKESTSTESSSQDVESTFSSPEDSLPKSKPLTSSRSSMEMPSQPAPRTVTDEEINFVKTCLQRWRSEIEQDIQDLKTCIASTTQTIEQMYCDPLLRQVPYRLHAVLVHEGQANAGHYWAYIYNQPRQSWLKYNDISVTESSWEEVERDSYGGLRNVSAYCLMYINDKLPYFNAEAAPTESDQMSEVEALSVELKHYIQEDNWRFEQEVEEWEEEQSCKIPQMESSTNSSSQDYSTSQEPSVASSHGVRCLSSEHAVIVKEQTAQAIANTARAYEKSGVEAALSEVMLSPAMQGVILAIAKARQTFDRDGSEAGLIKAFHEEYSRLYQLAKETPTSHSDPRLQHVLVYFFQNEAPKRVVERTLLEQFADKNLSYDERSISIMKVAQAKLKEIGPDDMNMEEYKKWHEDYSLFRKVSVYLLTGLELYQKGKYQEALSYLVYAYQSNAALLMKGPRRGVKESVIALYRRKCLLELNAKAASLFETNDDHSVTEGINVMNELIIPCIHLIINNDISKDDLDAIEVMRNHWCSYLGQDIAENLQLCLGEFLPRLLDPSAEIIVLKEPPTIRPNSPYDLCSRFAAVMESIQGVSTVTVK
Procedure, shortened: as §1

Measured: log2 ratio of Biotin-Ahx-Ub-VS probe labelling

USP24, sequence (Q9UPU5 whole entry): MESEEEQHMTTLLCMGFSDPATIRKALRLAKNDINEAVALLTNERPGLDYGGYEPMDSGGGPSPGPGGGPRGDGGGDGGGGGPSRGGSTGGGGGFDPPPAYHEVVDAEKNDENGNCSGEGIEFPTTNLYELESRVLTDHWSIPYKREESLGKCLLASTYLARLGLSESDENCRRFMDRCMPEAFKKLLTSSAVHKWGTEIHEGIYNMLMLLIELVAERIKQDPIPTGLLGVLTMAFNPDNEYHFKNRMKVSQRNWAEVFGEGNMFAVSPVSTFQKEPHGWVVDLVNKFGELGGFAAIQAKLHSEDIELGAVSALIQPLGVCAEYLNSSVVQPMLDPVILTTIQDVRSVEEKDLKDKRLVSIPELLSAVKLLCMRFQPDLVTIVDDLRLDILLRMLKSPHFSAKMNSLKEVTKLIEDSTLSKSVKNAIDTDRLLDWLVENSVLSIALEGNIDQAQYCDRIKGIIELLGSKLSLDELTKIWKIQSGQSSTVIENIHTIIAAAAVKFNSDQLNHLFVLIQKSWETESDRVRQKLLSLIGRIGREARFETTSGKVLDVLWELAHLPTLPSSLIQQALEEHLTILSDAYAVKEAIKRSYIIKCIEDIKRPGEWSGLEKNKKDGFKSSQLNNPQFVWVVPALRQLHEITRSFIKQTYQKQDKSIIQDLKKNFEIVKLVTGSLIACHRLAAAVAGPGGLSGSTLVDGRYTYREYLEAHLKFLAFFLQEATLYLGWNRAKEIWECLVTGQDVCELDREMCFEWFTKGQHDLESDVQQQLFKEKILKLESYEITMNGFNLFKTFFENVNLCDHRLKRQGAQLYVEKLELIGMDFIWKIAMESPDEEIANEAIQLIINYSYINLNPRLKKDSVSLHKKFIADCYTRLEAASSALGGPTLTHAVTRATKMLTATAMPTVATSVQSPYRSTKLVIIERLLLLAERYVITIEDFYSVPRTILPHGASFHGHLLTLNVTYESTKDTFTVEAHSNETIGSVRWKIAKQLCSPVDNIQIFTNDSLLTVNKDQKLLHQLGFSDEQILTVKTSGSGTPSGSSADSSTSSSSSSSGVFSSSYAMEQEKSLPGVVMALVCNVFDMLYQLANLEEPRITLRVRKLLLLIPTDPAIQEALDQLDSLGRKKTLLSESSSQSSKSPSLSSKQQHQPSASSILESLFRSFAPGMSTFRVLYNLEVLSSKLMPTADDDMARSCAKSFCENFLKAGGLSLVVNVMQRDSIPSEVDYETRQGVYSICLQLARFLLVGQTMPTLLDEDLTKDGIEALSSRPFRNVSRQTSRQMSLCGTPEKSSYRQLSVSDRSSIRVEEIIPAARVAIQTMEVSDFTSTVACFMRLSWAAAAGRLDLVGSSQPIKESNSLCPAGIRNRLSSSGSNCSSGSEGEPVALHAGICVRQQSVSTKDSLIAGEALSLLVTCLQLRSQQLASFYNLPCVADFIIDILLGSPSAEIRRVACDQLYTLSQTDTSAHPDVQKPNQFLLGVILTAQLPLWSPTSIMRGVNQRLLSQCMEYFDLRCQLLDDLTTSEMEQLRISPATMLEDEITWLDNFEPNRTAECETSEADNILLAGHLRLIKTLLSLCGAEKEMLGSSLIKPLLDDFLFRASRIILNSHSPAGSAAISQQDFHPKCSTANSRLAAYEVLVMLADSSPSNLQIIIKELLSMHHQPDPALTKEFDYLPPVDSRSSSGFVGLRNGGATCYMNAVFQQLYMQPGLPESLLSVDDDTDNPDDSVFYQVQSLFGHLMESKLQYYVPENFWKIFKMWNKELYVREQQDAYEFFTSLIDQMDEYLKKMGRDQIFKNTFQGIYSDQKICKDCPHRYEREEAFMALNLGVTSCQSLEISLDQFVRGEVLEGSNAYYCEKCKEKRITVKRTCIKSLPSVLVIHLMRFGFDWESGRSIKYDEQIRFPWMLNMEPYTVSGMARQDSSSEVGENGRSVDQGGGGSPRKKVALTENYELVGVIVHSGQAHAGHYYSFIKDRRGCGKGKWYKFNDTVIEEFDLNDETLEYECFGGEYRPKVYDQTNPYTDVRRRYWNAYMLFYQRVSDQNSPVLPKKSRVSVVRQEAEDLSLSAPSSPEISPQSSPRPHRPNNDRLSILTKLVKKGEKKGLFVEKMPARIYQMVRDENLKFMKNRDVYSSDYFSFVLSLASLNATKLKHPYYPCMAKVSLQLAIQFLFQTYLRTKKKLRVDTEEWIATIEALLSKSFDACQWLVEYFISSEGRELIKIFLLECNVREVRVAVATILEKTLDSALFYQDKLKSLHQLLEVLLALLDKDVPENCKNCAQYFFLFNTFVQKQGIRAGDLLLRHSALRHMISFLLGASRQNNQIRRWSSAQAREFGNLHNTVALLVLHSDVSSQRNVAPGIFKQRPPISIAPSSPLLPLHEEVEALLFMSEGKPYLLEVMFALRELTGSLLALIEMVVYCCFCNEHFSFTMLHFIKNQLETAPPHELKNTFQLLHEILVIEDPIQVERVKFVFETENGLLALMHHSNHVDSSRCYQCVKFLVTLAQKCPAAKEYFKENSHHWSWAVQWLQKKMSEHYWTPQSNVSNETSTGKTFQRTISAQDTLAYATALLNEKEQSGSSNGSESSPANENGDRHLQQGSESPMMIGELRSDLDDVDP

CCN(C(=O)CCl)C1CCCCC1
inactive: USP19 0.1 | USP22 0.0286 | USP24 -0.333 | USP25 0.0335 | USP28 -0.0965
